JMJD2A Tudor = inhibitors of human JMJD2A Tudor domain; AID 504339; 390,000 tested, 4.4% active; O75164; AlphaScreen JMJD2A-Tudor / H3K4me3 peptide binding; Potency, µM (titrated, usually from 114 µM), for the others: at the highest dose activity change, negative = inhibition, actives largely listed as inhibitors; further: potency means the concentration at half of the fitted maximal effect; on the % scale 0 is the no-effect control and ±100 the full control effect; nearly all actives have a fitted effect of over 50% in size
G9a inh = G9a (human) methyltransferase inhibition; Q96KQ7; G9a H3K9 monomethylation, AlphaScreen, 2 h; Potency, µM (series often up to 102 µM), for the others: top-dose activity, negative = inhibition, most hits filed as inhibitors; AID 504332; 350,000 tested, 8.8% active; further: potency means the concentration at half of the fitted maximal effect; on the % scale 0 is the no-effect control and ±100 the full control effect; nearly all actives have a fitted effect of over 75% in size
Target sequence (Q96KQ7 913-1193 limits assumed): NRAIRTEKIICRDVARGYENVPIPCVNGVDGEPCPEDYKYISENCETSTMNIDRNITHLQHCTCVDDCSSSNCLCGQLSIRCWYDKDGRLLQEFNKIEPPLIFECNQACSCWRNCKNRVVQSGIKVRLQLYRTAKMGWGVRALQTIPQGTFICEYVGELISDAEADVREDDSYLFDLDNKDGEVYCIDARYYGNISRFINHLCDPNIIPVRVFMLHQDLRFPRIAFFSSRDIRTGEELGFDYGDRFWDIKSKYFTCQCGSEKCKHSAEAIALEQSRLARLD
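AlphaScreen read-out: biotin-H3K9 peptide (500 nM) methylation by 20 nM enzyme with 20 uM SAM, 2 h at room temperature after 15 min compound preincubation; anti-monomethyl H3K9 antibody plus donor/acceptor beads, 10 min dark.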
PI5P4Ka inh = blocks human PI5P4K alpha kinase activity; max response, %; 330,000 tested, 1.2% active; P48426; PI5P4Kalpha enzyme, ADP-Glo luminescence, 60 min; active compounds read low; active means max response of -50% or lower; inconclusive means between -30% and -50%; inactive means -30% or higher; further: value at the top dose of about 77 µM; on the % scale 0 is the no-effect control and ±100 the full control effect
Target sequence (P48426 whole entry, looked up): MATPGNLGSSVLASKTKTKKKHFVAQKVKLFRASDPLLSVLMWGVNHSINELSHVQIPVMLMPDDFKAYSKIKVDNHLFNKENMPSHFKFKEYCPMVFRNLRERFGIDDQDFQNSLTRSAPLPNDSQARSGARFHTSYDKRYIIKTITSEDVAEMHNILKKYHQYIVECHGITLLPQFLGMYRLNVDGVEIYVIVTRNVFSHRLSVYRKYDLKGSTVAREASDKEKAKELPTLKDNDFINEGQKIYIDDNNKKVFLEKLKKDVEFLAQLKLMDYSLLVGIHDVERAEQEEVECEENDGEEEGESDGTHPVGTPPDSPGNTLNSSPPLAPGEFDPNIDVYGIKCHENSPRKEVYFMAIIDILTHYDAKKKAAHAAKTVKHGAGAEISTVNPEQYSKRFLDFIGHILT
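ADP-Glo luminescence end-point after a 60 min room-temperature kinase reaction. PI5P4Kalpha and substrate in HEPES pH 7.4 buffer with EGTA, 0.1% CHAPS and 5% DMSO; ATP at 5 microM final.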
HP1b binding inh = blocks HP1-beta chromodomain binding to methylated histone tails | AlphaScreen HP1-beta / biotin-H3K9me3 peptide binding | Potency, µM (doses to about 114 µM), for the others: at the top dose activity change, negative = inhibition, hits mostly inhibitors | 390,000 tested, 0.56% active; further: potency means the concentration at half of the fitted maximal effect; nearly all actives have a fitted effect of over 70% in size
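Compound inhibition of the preformed complex between 50 nM HP1-beta and 50 nM biotinylated H3K9me3 peptide was read by AlphaScreen. Buffer was PBS pH 7.4 with 0.01% Tween-20. Incubations ran 30 min at room temperature, with 10 ug/mL donor/acceptor beads.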
BAZ2B block = BAZ2B (human) inhibition; 360,000 tested, 4.4% active; AlphaScreen BAZ2B-H3K14Ac peptide displacement; Potency, µM (highest dose often 114 µM), inactives show at the top dose activity change, negative = inhibition, most hits filed as inhibitors; further: potency means the concentration at half of the fitted maximal effect; on the % scale 0 is the no-effect control and ±100 the full control effect; nearly all actives have a fitted effect of over 60% in size
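In this displacement format the biotinylated H3(5-23) peptide acetylated at Lys14 serves as ligand at 50 nM, with BAZ2B at 50 nM in PBS pH 7.4 containing 0.01% Tween-20. Donor and acceptor beads are 10 ug/mL final.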
L3MBTL1 block = blocks human L3MBTL1 | Q9Y468 | AlphaScreen L3MBTL1–H3K9me1 peptide binding | Potency, µM (highest dose often 57.1 µM), for the others: at the highest dose activity, negative = inhibition, most hits filed as inhibitors | 230,000 tested, 0.66% active; further: potency means the concentration at half of the fitted maximal effect; on the % scale 0 is the no-effect control and ±100 the full control effect; nearly all actives have a fitted effect of over 60% in size
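Displacement of a biotinylated histone H3(1-15) peptide monomethylated at Lys9 (75 nM) from L3MBTL1 (50 nM) was measured by AlphaScreen after a 30 min room-temperature compound incubation; cefsulodin titration served as intraplate control.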
The depositor's hits bear a star; ? = inconclusive; . = no result shown; ! = not confirmed by another sample; [ ] = another dose, or the depositor's remark. This is a sample that favours compounds with a hit; in the whole collection about 11% have one here. Unless noted, the call rests on the fitted dose curve; in most records, active means well fitted inhibition curve with a large enough effect; inconclusive means small, poorly fitted or top-dose-only effect; inactive means no such curve, though single readings can be large or run the other way.

SMILES	JMJD2A Tudor	G9a inh	PI5P4Ka inh	HP1b binding inh	BAZ2B block	L3MBTL1 block
Cc1nnc(N2CCCC(C(=O)NCc3ccccc3F)C2)c2nn(-c3ccccc3)c(C)c12 (configuration not stated)	-24.8%	11.2%	-4.4	20.4%	0.3%	.
C/C=C\C=C/C(=O)Nc1cccc(C2=NOC3(C2)C[C@@H](C(N)=O)N(C(=O)c2ccc(Cl)cc2)C3)c1 (some centres not stated)	-31.7%	?	-66.4*	11.1%	?	.
O=C(c1ccc(-c2ccccc2)cc1)N1CCN(Cc2ccccn2)CC1	?	39.8µM*	-11.0	13.1%	?	-6.0%
Nc1ccc(N(CCO)CCO)cc1	8.91µM*	11.2µM*	-0.6	?	50.1µM*	12.6µM*
O=C(Cn1nc(-c2cccc(Cl)c2)ccc1=O)NCC1COCCO1 (configuration not stated)	3.1%	-4.9%	-0.8	41.4%	79.4µM*	1.6%
Cc1noc(C)c1C(=O)N1CCC2(CCCN(c3ncccn3)C2)CC1	.	0.1%[12.7 µM]	.	.	.	.
CCCCN(C(=O)c1cccc(S(=O)(=O)N2CCCC2)c1)c1c(N)n(CCC)c(=O)[nH]c1=O	-12.8%	4.6%[2.33 µM]	0.5	30.2%	8.0%	3.5%
Cc1cccc(NC(=S)NNC(=O)c2nn(C)cc2Cl)c1	-29.1%	35.5µM*	-1.3	19.6%	3.0%[57.1 µM]	-7.5%
Cc1cccc(Nc2c(-c3ccc(N4CCOCC4)cc3)nc3ncccn23)c1	-20.0%	-0.1%	-1.9	62.2%	-23.0%	-0.6%
COc1ccc2sc(C)[n+](C)c2c1	-2.1%	?	-6.2	72.7%	3.4%	.
CSc1ccccc1N=CC1=C(O)CC(C)(C)CC1=O	-17.4%	?	.	7.3%	4.1%	1.7%
Nc1nc(CN2CCN(c3ccc(F)cc3)CC2)nc(N2CCCc3ccccc32)n1	50.1µM*	39.8µM*	.	-8.9%	-63.8%	-17.3%
CCCCCC(=O)Nc1cc(S(=O)(=O)N2CCOCC2)ccc1N1CCCCC1	5.4%	50.1µM*	5.0	25.7%	9.2%	5.3%
CCc1ccc(S(=O)(=O)Nc2cc(SCC(=O)O)c(O)c3ccccc23)cc1	22.4µM*	3.55µM*	?	?	?	?
CN1CCN(C2=Cc3ccc(Cl)cc3Sc3ccc(F)cc32)CC1	56.2µM*	?	22.2	-31.6%	50.1µM*	-6.4%
CC1(C(=O)O)COC(c2ccc([N+](=O)[O-])cc2)OC1 (configuration not stated)	-1.3%	7.8%	.	18.8%	-5.2%	.
Cc1ccc(S(=O)(=O)N2CCC(C(=O)C3C(=O)CCCC3=O)CC2)cc1	-12.1%	-40.8%	5.3	34.5%	-37.6%	.
COc1cc2[nH]c3c(=O)n(CCN(C(C)C)C(C)C)cnc3c2cc1OC	-10.4%	79.4µM*	-4.1	41.1%	0.6%	.
CC(=O)NCCNc1nc(-c2cccnc2)nc2ccccc12	.	-42.6%[0.501 µM]	.	.	.	.
Cc1cccc(C(=O)N2CCc3cc(CNS(=O)(=O)c4ccc(F)c(Cl)c4)ccc32)c1	4.2%	5.9%[59 µM]	.	35.1%[57 µM]	3.9%	.
CCCc1nnc(NC(=O)C2CC(=O)N(CCc3ccc(F)cc3)C2)s1 (configuration not stated)	-11.9%	?	-24.7	-7.6%	-23.6%	.
COc1cc(C(=O)NC(=S)Nc2ccc3c(c2)OCO3)cc(OC)c1OC	-30.2%	.	1.0	-1.9%	-9.1%	-4.0%
Cc1ccccc1NC(=O)COC(=O)CCc1nc2ccccc2c(=O)[nH]1	-10.2%	44.7µM*	-2.4	48.9%	-2.6%	5.3%
COCCNC(=S)N1CCN(c2nc(-c3ccc(Cl)cc3)cs2)CC1	31.6µM*	?	-0.2	5.6%	-31.0%	-1.1%
CC(C)CN1C(=O)/C(=C/c2c(N3CCc4ccccc4C3)nc3ccccn3c2=O)SC1=S	.	35.5µM*	.	.	-38.2%	-0.2%
SMILES	JMJD2A Tudor	G9a inh	PI5P4Ka inh	HP1b binding inh	BAZ2B block	L3MBTL1 block
CCN1CCN(c2cc(C)c3cc(NC(=S)N4CCCC4)ccc3n2)CC1	-17.8%	?	1.1	23.5%	-2.9%	-26.2%
O=C(O)c1cc2ccc3cccc4ccc(c1)c2c34	5.4%	20.6%	1.3	35.0%	?	.
CN(C)c1ccc(C(=S)N2CCN(S(=O)(=O)c3ccccc3)CC2)cc1	5.4%	12.6µM*	-8.8	19.6%	?	.
Cc1cccc(N2CCN(C3=NC(=O)/C(=C\c4cn[nH]c4-c4ccccc4)S3)CC2)c1	-3.5%	11.7%[59 µM]	-28.8	22.8%	-2.2%	7.2%
COc1ccc(N2CCN(C(=O)c3ccc(Cl)c(S(=O)(=O)N4CCCC4)c3)CC2)cc1	?	39.8µM*	0.1	-1.1%	70.8µM*	?
CSC1=C(C#N)C(c2ccccc2Cl)C2=C(CCCC2=O)N1 (configuration not stated)	.	2.4%[59 µM]	.	.	-0.4%	9.7%
CCOC(=O)c1c(NC(=O)c2cc(C)on2)sc(C)c1C	4.8%	3.16µM*	.	-15.7%	5.7%	.
NCCC(=O)NCCc1cnc[nH]1	?	-0.9%[59 µM]	-9.0	18.3%	5.1%	-0.7%
CCc1sc(-c2cc3cccc(OC)c3oc2=O)nc1-c1cc(C)ccc1C	36.9%[57.1 µM]	.	.	54.8%[57 µM]	.	.
CC(C)Oc1ccc(C(=O)CCN2CCCCC2)cc1	-23.6%	7.94µM*	-0.7	54.0%	-3.6%	-0.4%
O=C(NCCc1ccccn1)C(F)(F)C(F)(F)C(F)(F)C(F)(F)C(F)(F)C(F)F	50.1µM*	?	-12.0	10.2%	15.2%	31.1%
O=C(CO/N=C/c1cccc([N+](=O)[O-])c1)Nc1ccc2ccccc2c1	-25.7%	0.891µM*	-0.1	5.7%	?	.
COc1ccc(/C=C(\C#N)C(=O)Nc2cc(S(=O)(=O)N3CCOCC3)ccc2N2CCCC2)cc1	?	7.94µM*	-19.5	?	?	-9.5%
O=C(O)/C=C/C(=O)NCCc1ccccc1	?	-0.7%	2.2	31.9%	11.3%	.
COC(=O)C1=C[C@@H](C(=O)OC)C2C3=C(C(=O)[C@]2(CC(C)C)NC(=O)c2ccccc2)[C@H](C)n2c(=O)n(C)c(=O)n2[C@@H]3C1 (some centres not stated)	-10.3%	.	.	15.6%	.	.
CCN1CCN(c2ccc(S(=O)(=O)N3CCOCC3)cc2NC(=O)c2ccc(F)cc2Cl)CC1	9.6%	39.8µM*	3.6	43.6%	5.7%	-11.8%
CN1CCCN(C(=O)c2ccc(Cl)c(S(=O)(=O)N(C)c3ccccc3)c2)CC1	-12.8%	50.1µM*	.	28.4%	-0.2%	2.3%
CC(C)N1CCC(N2CCN(C3CCCC3)CC2CCO)CC1 (configuration not stated)	4.5%[11.4 µM]	.	1.7	39.3%	-1.9%	-2.2%
O=C(OCC#CCNc1nnc(-c2cccc3ccccc23)o1)c1cccs1	.	1.5%[12.7 µM]	.	.	-28.7%	4.0%

Assay outcomes as filed in PubChem BioAssay.
